PubChem BioAssay (NCATS)
“And” between values parts separate entries of the source, which are not always exact repeats. Equal values may be shown once. Records with an inconclusive call do not appear. The source made the active and inactive calls. Calls follow the shape of the dose curve; as a rule, active = well fitted cell-killing curve with a large enough effect; inconclusive = small, poorly fitted or top-dose-only effect, or effect the other way; inactive = no such curve, though single readings can be large or run the other way.

Assay: qHTS of pediatric cancer cell lines to identify multiple opportunities for drug repurposing: Confirmatory screen for LAN-5 cells (AID 1347113); also: nearly all actives have a fitted effect of over 65% in size
Conditions: LAN-5 neuroblastoma cell viability; series mostly up to 45.9 µM; activity change, negative = cytotoxicity: at the top concentration
From the text: Drug repurposing or repositioning has been offered as a strategy for drug development in oncology programs. This approach has special potential for childhood cancers and other rare or orphan diseases, where the expected return on new drug development has been a disincentive to pharmaceuticals.
In this project we exploit the poly-pharmacology of drugs to discover new indications via phenotypic screening of a panel of 19 well-characterized cell lines derived from solid tumors seen in children and adolescents. The goal is to identify approved drugs with previously unrecognized anticancer properties that has the potential to reveal new mechanisms and biological processes involved in carcinogenesis or drug resistance. We employed a titration-based paradigm (quantitative high-throughput screening or qHTS), where all compounds were tested at multiple concentrations for their effect on cell viability. Concentration-response curves (CRCs) were derived directly from the primary screen, and both potency and efficacy values were used to identify compounds with robust bioactivity profiles. We screened the NIH Chemical Genomics Center (NCGC) Pharmaceutical Collection (NPC) and Mechanism Interrogation Plate (MIPE) small molecule collections of approved and investigational compounds against these cell lines; and measured metabolically active cells after 48 hours of compound treatment as a proxy for cell viability.
Assay Submitter: Nathalia J. Martinez, National Center for Advancing Translational Sciences, National Institutes of Health, Rockville, MD, USA; email: natalia.martinez@nih.gov
[1] Shen, M et al. Quantitative high-throughput phenotypic screening of pediatric cancer cell lines identifies multiple opportunities for drug repurposing. Oncotarget 2017 Dec 19;9(4):4758-4772. PMID 29435139.
The cells were obtained from University of North Carolina (UNC), Pediatric Preclinical Testing Program (PPT), and Coriell Institute (CI).
qHTS cell viability assay:
Cells were assayed in growth media at a density of 500-1,000 cells/well. Five microliters of cells were dispensed into 1,536-well, white, solid-bottom, TC-treated plates (Greiner Bio One) using a multidrop dispenser and incubated at 37 degrees C, 5% CO2, under a humidified atmosphere for 5 hours. Twenty-three nanoliters of compounds and controls (neutral control DMSO or positive control bortezomib at final concentration of 2.3 µM) were subsequently transferred by Kalypsys pintool. For primary screens, the MIPE collection was tested at 11-point dilutions (final concentrations range from 0.78 nM to 46 µM) and the NPC collection at 8-point dilutions (final concentrations range from 0.59 nM to 46 µM). Compounds tested in follow-up screens were assayed at 11-point dilutions. Cells were incubated for 48 hours, followed by addition of 3 µL of CellTiter-Glo (Promega). After a 15 min incubation at room temperature, samples were analyzed for luminescence intensity using a ViewLux High-throughput CCD imager equipped with clear filters.
% is scaled to controls: 0 for no effect and ±100 for the full control effect; potency is read from the fitted curve at half-maximal effect.

Row | Compound | activity change, negative = cytotoxicity | Potency | outcome
1 | CNS(=O)(=O)CCc1ccc2[nH]cc(C3CCN(C)CC3)c2c1 | 14.4% (inactive) |  | 
2 | Oc1c(Cl)cc(Cl)c2cccnc12 |  | 14.7 µM (active) | 
3 | CCCCOc1ccc(CC(=O)NO)cc1 | -18.7% (inactive) |  | 
4 | CNNCc1ccc(C(=O)NC(C)C)cc1 | 24.2% (inactive) |  | 
5 | NC(=O)c1cccnc1 | -16.2% (inactive) |  | 
6 | COc1cc([C@@H]2c3cc4c(cc3[C@H](O)[C@H]3COC(=O)[C@H]23)OCO4)cc(OC)c1OC |  | 0.0827 µM (active) | 
7 | Cc1cccc(N(C)C(=S)Oc2ccc3ccccc3c2)c1 | 10.4% (inactive) |  | 
8 | C[C@@H](CN1CC(=O)NC(=O)C1)N1CC(=O)NC(=O)C1 | 5.94% (inactive) |  | 
9 | CC(C)C[C@H](NC(=O)[C@H](CCc1ccccc1)NC(=O)CN1CCOCC1)C(=O)N[C@@H](Cc1ccccc1)C(=O)N[C@@H](CC(C)C)C(=O)[C@@]1(C)CO1 |  | 0.0329 µM (active) | 
10 | COc1cc2c(Nc3ccc(Br)cc3F)ncnc2cc1OCC1CCN(C)CC1 | 5.31% (inactive) |  | 
11 | CN(C)c1ccc(C(=C2C=CC(=[N+](C)C)C=C2)c2ccc(N(C)C)cc2)cc1 |  | 1.17 µM (active) | 
12 | CCC(=O)O[C@]1(C(=O)CCl)[C@@H](C)C[C@H]2[C@@H]3CCC4=CC(=O)C=C[C@]4(C)[C@@]3(F)[C@@H](O)C[C@@]21C | 9.12% (inactive) |  | 
13 | Nc1nc(=S)c2[nH]cnc2[nH]1 |  | 2.93 µM (active) and 2.33 µM (active) | 
14 | COc1ccc(C(=O)CC(=O)c2ccc(C(C)(C)C)cc2)cc1 | 22.4% (inactive) |  | 
15 | CC1CC2C3CCC4=CC(=O)C=C[C@]4(C)[C@@]3(F)[C@@H](O)C[C@]2(C)[C@@]1(O)C(=O)CO (stereo not given in full) | 6.92% (inactive) |  | 
16 | CC(C)(C#N)c1cc(Cn2cncn2)cc(C(C)(C)C#N)c1 | 16.4% (inactive) |  | 
17 | CC(C)NCC(O)c1ccc(NS(C)(=O)=O)cc1 (stereo not given) | 10% (inactive) |  | 
18 | CCOC(=O)c1ccc(C#Cc2ccc3c(c2)C(C)(C)CCS3)nc1 | 1.33% (inactive) |  | 
19 | CC(C)(C)C(=O)OCOP(=O)(COCCn1cnc2c(N)ncnc21)OCOC(=O)C(C)(C)C |  | 9.27 µM (active) | 
20 | C[C@@H]1C[C@H]2[C@@H]3CCC4=CC(=O)C=C[C@]4(C)[C@@]3(Cl)[C@@H](O)C[C@]2(C)[C@@]1(OC(=O)c1ccco1)C(=O)CCl |  | 0.233 µM (active) | 
21 | CS(=O)(=O)c1ccc([C@@H](O)[C@@H](CO)NC(=O)C(Cl)Cl)cc1 | 0.433% (inactive) |  | 
22 | CCc1c2c(nc3ccc(OC(=O)N4CCC(N5CCCCC5)CC4)cc13)-c1cc3c(c(=O)n1C2)COC(=O)[C@]3(O)CC |  | 2.93 µM (active) | 
23 | Nc1nc(N)c2nc(CNc3ccc(C(=O)NC(CCC(=O)O)C(=O)O)cc3)cnc2n1 (stereo not given) | 0.716% (inactive) |  | 
24 | COc1cc(NCc2ccc3nc(N)nc(N)c3c2C)cc(OC)c1OC |  | 18.5 µM (active) | 
25 | CNC(=O)c1cc(Oc2ccc(NC(=O)Nc3ccc(Cl)c(C(F)(F)F)c3)cc2)ccn1 |  | 23.3 µM (active) | 
26 | CCOC(=O)[C@H](CCc1ccccc1)N[C@H]1CS[C@H](c2cccs2)CN(CC(=O)O)C1=O | 11.5% (inactive) |  | 
27 | COc1nc(N)nc2c1ncn2[C@@H]1O[C@H](CO)[C@@H](O)[C@@H]1O |  |  | inactive
28 | CO[C@@]12[C@H](COC(N)=O)C3=C(C(=O)C(C)=C(N)C3=O)N1C[C@@H]1N[C@@H]12 |  | 1.31 µM (active) | 
29 | Cn1nnc2c(C(N)=O)ncn2c1=O |  |  | inactive
30 | CCC(=O)O[C@]1(C(=O)SCF)[C@H](C)C[C@H]2[C@@H]3C[C@H](F)C4=CC(=O)C=C[C@]4(C)[C@@]3(F)[C@@H](O)C[C@@]21C | 26.8% (inactive) |  | 
